# Source: PubChem BioAssay AID1347048 (National Center for Advancing Translational Sciences (NCATS), 2019)
# In all, about 76,000 compounds went through this assay and about 1,200 (1.6%) were called active. Entries that show only a call come without a potency. Not shown: some 4% with an inconclusive outcome. The sample holds actives, similar compounds and a random draw of the others, so the mix is not that of the screen. Calls come from the whole dose curve.
# Biological target: Atrial natriuretic peptide receptor 1 (Homo sapiens) (UniProt P16066)
# Test: Natriuretic polypeptide receptor (hNpr1) antagonism - Primary qHTS; note: nearly all actives have a fitted effect of over 60% in size
# Conditions: HEK293 hNpr1 GloSensor cGMP, ANP-stimulated luminescence; series mostly up to 46.3 µM
# Procedure, shortened: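 HEK293 cells stably expressing human Npr1 and cGMP GloSensor pGS-40F, loaded 2 h with 2% GloSensor reagent, given compound 30 min at room temperature. Luminescence read before and 20 min after 0.1 nM hNppA.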
# Potency is the fitted concentration of half-maximal effect.
# Sequence of Atrial natriuretic peptide receptor 1 (Homo sapiens) (P16066 whole entry, looked up): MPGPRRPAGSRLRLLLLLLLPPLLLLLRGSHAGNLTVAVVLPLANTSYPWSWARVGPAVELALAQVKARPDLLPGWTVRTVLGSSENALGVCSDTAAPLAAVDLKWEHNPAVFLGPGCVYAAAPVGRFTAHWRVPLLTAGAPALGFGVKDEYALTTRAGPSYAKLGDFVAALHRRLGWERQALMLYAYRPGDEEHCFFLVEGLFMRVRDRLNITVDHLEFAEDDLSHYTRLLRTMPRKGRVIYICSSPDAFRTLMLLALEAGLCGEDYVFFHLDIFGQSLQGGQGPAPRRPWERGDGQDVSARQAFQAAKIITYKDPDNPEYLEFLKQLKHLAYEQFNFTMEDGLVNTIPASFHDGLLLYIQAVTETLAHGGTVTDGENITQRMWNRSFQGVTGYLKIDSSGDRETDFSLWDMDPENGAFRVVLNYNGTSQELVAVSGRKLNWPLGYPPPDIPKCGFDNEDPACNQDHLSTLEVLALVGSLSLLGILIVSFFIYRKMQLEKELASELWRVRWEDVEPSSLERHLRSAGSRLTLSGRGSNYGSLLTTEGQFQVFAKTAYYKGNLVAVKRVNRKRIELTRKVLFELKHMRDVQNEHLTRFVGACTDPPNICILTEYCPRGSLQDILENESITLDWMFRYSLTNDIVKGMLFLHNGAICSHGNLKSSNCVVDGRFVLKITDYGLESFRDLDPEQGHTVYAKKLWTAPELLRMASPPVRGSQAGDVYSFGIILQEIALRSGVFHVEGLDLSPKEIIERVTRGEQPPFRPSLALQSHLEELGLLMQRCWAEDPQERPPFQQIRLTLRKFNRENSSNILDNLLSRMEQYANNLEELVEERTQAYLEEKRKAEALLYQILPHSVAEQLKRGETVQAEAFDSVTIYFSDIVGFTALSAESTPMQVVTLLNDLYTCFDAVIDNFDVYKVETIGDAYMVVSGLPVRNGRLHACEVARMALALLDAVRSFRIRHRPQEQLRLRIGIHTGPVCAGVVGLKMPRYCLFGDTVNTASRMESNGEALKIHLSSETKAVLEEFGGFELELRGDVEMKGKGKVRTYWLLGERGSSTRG
row,SMILES,Potency
1,Cc1ccc2nc(C3CCCN(Cc4ccc(C#N)cc4)C3)[nH]c(=O)c2c1 (centres undefined),14.1 µM (active)
2,COc1ccc(CN2C(=O)CO[C@H]3CN(Cc4ccc5c(c4)OCO5)C[C@H]32)cc1,31.6 µM (active)
3,Cc1ccc2nc3n(c2c1)[C@@H](CNC(=O)COc1ccccc1)COC3,inactive
4,O=c1n(CC2CC2)nc2n1CCC(NS(=O)(=O)c1cccc(F)c1)CC2 (centres undefined),inactive
5,COc1cccc(C(=O)NCC2Cn3cccc3C(=O)N2Cc2ccccc2)c1 (centres undefined),inactive
6,COc1ccc(CN2C(=O)CO[C@H]3CN(C(=O)C4CC4)C[C@H]32)cc1,inactive
7,COc1cc(NC(=O)Cn2c(N3CCc4ccccc4C3)nc(C)cc2=O)cc(OC)c1,inactive
8,O=C(NC1CCCC1)N1CCC(Oc2ccc(-c3noc(C4CC4)n3)cc2)C1 (centres undefined),8.91 µM (active)
9,COc1ccc(CNC(=O)Cc2c[nH]c3ncc(-c4ccccc4)cc23)cc1OC,inactive
10,COc1ccc(-c2[nH]nc3ncc(C(=O)Nc4ccccc4)nc23)c(C)c1,inactive
11,Cc1ccc(OCc2nc(C3CCN(C(=O)c4noc(C)c4CN4CCCCC4)CC3)no2)cc1,inactive
12,CCCC(C)C(=O)N1CCCN(C)c2ccccc21 (centres undefined),inactive
13,COc1ccc(CNC(=O)c2cc3n(n2)CC(c2ccc4c(c2)OCO4)OC3)c(OC)c1 (centres undefined),inactive
14,CCCNc1cc(N2CCC(CCC(=O)NCc3ccc(Cl)cc3)CC2)ncn1,inactive
15,CC(C)CN[C@H]1[C@H](O)[C@H](O)C[C@@H]1c1ccc(N2CCOCC2)nc1,inactive
16,CCOc1ccc(CC(=O)N2CCC(Cc3nc(-c4cnccn4)no3)CC2)cc1,inactive
17,Cc1noc(C)c1C(=O)N1CCCC(CCc2ccc(F)cc2F)C1 (centres undefined),inactive
18,COc1cccc(CC(=O)N2CCCC(c3nc(-c4cccnc4)no3)CCNC(=O)CC2)c1 (centres undefined),inactive
19,COc1cccc(NC(=O)Cn2c(-c3ccccc3)nc(C)cc2=O)c1,inactive
20,COc1ccc(CNC(=O)CN2C(=O)NC3(CCC(C(C)(C)C)CC3)C2=O)cc1OC (centres undefined),inactive
21,Cc1cc(CNC(=O)c2ccc(-c3ccccc3Cl)o2)n(C)n1,11.2 µM (active)
22,O=C(NCc1nnc2cc(-c3nc(C4CC4)no3)ccn12)c1ccc(F)cc1Cl,7.08 µM (active)
23,CN(Cc1ccc(CCN)cc1)Cc1cccc(-n2cccn2)c1,inactive
24,COc1ccc(CC(=O)N2CCC[C@H]2c2nc(-c3ccccc3)no2)cc1,inactive
25,Fc1ccc(-c2cnc3n[nH]c(-c4ccc5c(c4)OCO5)c3n2)cc1,inactive

row,SMILES,Potency
1,CC(C)CNC(=O)CC(c1ccc(F)cc1F)c1c[nH]c2ccccc12 (centres undefined),inactive
2,COc1cccc(-c2cc(-c3nc(C4CCOC4)no3)[nH]n2)c1 (centres undefined),inactive
3,COc1ccccc1C(=O)N1CCCC(n2cc(-c3nc(-c4ccccc4)no3)nn2)C1 (centres undefined),4.47 µM (active)
4,COc1ccccc1CNC(=O)CN1CCCC(CO)(CC2CC2)C1 (centres undefined),inactive
5,Cc1nn2c(c1-c1ccccc1-c1ccccc1)N(CC1CC1)CCC2,2.82 µM (active)
6,Cc1cc(C(=O)N2CCC3(CC2)CC(C(=O)N2CCOCC2)N(C)C3)nn1C (centres undefined),inactive
7,CCn1ncc(N2CCC(NC(=O)c3ccccc3OC)CC2)cc1=O,inactive
8,COc1ccc(NC(=O)c2ccc3c(c2)N(C(=O)c2ccc(F)cc2)CC3)c(C)c1,inactive
9,O=C(c1ccoc1)N1CCCC(c2nc(CCOCC3CCCC3)no2)C1 (centres undefined),inactive
10,CCn1nccc1C(=O)N1CCCCCNC(=O)[C@H]2C[C@H](C(=O)N3CCc4ccccc4C3)C[C@H]21,inactive
11,O=C(c1ccnc(-c2nnc3ccc(N4CCOCC4)nn23)c1)N1CCCCC1,inactive
12,O=C(Nc1ccccc1)N1CCCCC1c1noc(COc2ccc(F)cc2)n1 (centres undefined),inactive
13,Cc1ccc(NC(=O)Cn2ccn3nc4c(c3c2=O)CC(C)CC4)cc1Cl (centres undefined),inactive
14,CCC(C)NC(=O)CN1C(=O)NC2(CCC(C(C)(C)C)CC2)C1=O (centres undefined),inactive
15,O=C(c1cccc2[nH]ccc12)N1CCC2(CC1)N=C(c1cccc(Br)c1)NO2,inactive
16,O=C(Cc1cccnc1)N1CCCC(c2nc(CCOCC3CCCC3)no2)C1 (centres undefined),inactive
17,COc1ccc(-c2noc(CC3CCN(C(=O)Cc4ccccc4)CC3)n2)cc1,11.2 µM (active)
18,COc1cccc(CN2CCc3c(cc(C(=O)NCCN4CCCCC4)n3C)C2)c1,inactive
19,OCC1(CN2CCCC2)CCN(Cc2cccc(Cn3cccn3)c2)CC1,inactive
20,Cc1nc(-c2ccncc2)ncc1C(C)Nc1ncnc(C)c1C (centres undefined),10 µM (active)
21,CN(Cc1csc(-c2ccccc2)n1)c1cc(C2CC(O)C2)nc(N)n1 (centres undefined),2.51 µM (active)
22,Cc1ccc2c(c1)nc1n2[C@@H](CNC(=O)c2ccccc2)COC1,inactive
23,O=C1NCN(Cc2ccc(Cl)cc2)C12CCN(Cc1ccccc1)CC2,11.2 µM (active)
24,Cc1ccc(C2=NC3(CCN(C(=O)c4ccc(C#N)cc4)CC3)ON2)cc1,inactive
25,CC(C)(C)CC(=O)N1CC[C@H](NC(=O)Nc2ccc(F)cc2F)[C@H]1C(=O)N[C@H](Cc1ccccc1)C(N)=O,inactive

row,SMILES,Potency
1,O=C1NC2(CN([S+](=O)([O-])c3cccc(C(F)(F)F)c3)C2)Oc2ccccc21,inactive
2,Cc1ccc(CC(=O)N2CCC(Cc3nc(-c4cnccn4)no3)CC2)cc1,inactive
3,COc1cccn(CC(=O)N(C)Cc2csc(C(C)C)n2)c1=O,inactive
4,Cc1noc(C)c1-c1nccc2c(=O)cc(N3CCOCC3)oc12,inactive
5,COc1ccc(-n2nc(C)c([C@@H]3C=C[C@@H](NC(=O)Nc4ccccc4)C3)c2C)cc1,14.1 µM (active)
6,COCCNC(=O)Cc1c[nH]c2ncc(-c3cccnc3OC)cc12,inactive
7,COCCC(=O)N1CCC2(CC1)CC(C(=O)N1CCOCC1)N(C)C2 (centres undefined),inactive
8,Cc1c[nH]c(CN2CCCC(CCc3ccc(F)cc3F)C2)c(C)c1=O (centres undefined),2.51 µM (active)
9,COc1ccccc1Nc1cnc2ccc(-c3ccc(OC)c(OC)c3)nn12,inactive
10,O=C(c1ccc(F)cc1Cl)N1CCC(n2cc(-c3nc(-c4ccccc4)no3)nn2)C1 (centres undefined),3.98 µM (active)
11,CCOc1ccccc1C(=O)NCc1nnc2cc(-c3nc(C)no3)ccn12,inactive
12,CN(C)c1cccc(-c2cnc(Nc3ccc(N4CCOCC4)cc3)c3c2CCO3)c1,25.1 µM (active)
13,Cc1ccc(OCc2nc(C3CCN(C(=O)c4c5c(nc6ccccc46)CCCC5)CC3)no2)cc1,inactive
14,CC(=O)NC1(C)CN(Cc2ccc(-c3ccc4c(ccn4C)c3)s2)C1,8.91 µM (active)
15,CN(C)CCN(C)c1ccc(-c2nc(-c3ccccc3F)no2)cn1,inactive
16,Cc1cccc(-n2nc(-c3c(C)nc4scc(CC(=O)NC(C)C(C)C)n4c3=O)cc2C)c1 (centres undefined),inactive
17,Cc1ccccc1-n1nc(C)c(CCC(=O)NC(C)C)c1Oc1cccc(F)c1,inactive
18,c1ccc(-c2noc(-c3ccccc3OC3CCNC3)n2)cc1 (centres undefined),inactive
19,CN1CCCCCC(O)c2cc(C(=O)NCc3ccc(F)cc3)ccc21 (centres undefined),inactive
20,CCCc1nc(C(=O)N[C@@H]2[C@@H](Cc3ccccc3)[C@H]3OCC[C@@H]23)cs1,inactive
21,c1ccc(CO[C@@H]2CO[C@H]3[C@@H]2OC[C@@H]3n2nnnc2SCc2ccco2)cc1,22.4 µM (active)
22,COc1ccc(CN2C(=O)CO[C@H]3CN(Cc4cccnc4)C[C@H]32)cc1,inactive
23,Cc1ccc(-c2nnc(C3CN(C(=O)CCc4ccccc4)CC34CCOCC4)o2)cc1 (centres undefined),inactive
24,CN(C)c1ccc2ncc(Nc3ccccc3F)n2n1,inactive
25,CC(C)(CC(=O)O)CC(=O)N[C@H]1CO[C@H]2[C@@H]1OC[C@@H]2n1nnnc1-c1ccccc1,inactive

row,SMILES,Potency
1,COc1ccc(C(=O)N2CCC3(CC2)NC(=O)N(c2ccc(F)cc2)N3)cc1OC,inactive
2,CN(C(=O)Cc1c[nH]c2ncc(-c3cnn(C)c3)cc12)c1ccccc1,inactive
3,COc1ccc2[nH]c3c(c2c1)CCNC31CCN(C(=O)c2cc(C)n(C)n2)CC1,inactive
4,Cc1cccc(OCC(=O)N2CCN(c3cc(C(F)(F)F)nc(C)n3)CC2)c1,inactive
5,COc1ccc(-c2noc([C@@H]3CCCN3C(=O)Cc3ccccc3Cl)n2)cc1,inactive
6,O=C(Nc1ccc(C(F)(F)F)cc1)N[C@@H]1C[C@H](CO)[C@@H](O)[C@H]1O,inactive
7,COc1cccc(C(C(=O)O)N2CCN(c3ccccn3)CC2)c1OC (centres undefined),inactive
8,CCCCSc1nc(N)cc(N2CCCC(OCc3cccnc3)C2)n1 (centres undefined),inactive
9,CN(C)c1ccc(C(=O)NCc2nnc3cc(-c4nc(C5CC5)no4)ccn23)cc1,inactive
10,COc1ccccc1CNC(=O)CCC[C@@H]1[C@H]2CCCN3CCC[C@@H](CN1C(=O)c1ccccc1)[C@@H]23,inactive
11,COCCOC1CCN(C(=O)c2[nH]nc3c2COc2ccccc2-3)CC1,inactive
12,Cc1cc(F)ccc1NC(=O)CCC1CCCN(C(=O)c2ccc(Cl)s2)C1 (centres undefined),inactive
13,CCc1nc(-c2c3n(c(=O)n(CCc4ccc(OC)cc4)c2=O)CCCC3)no1,inactive
14,COc1ccc2nc3n(c2c1)[C@@H](CNC1CCCCC1)COC3,inactive
15,Oc1ccc(-c2ccc(-c3nc(CCc4ccccc4)no3)cn2)cc1,inactive
16,COc1ccc(C(=O)N2CCC(Cc3nc(-c4cnccn4)no3)CC2)cc1,inactive
17,CCCN1C(=O)Cc2ccccc2C1C(=O)NCc1cccc(OC)c1OC (centres undefined),inactive
18,COc1ccc(OCC2(C)COc3ccc(C(=O)Nc4cccnc4)cc3N2)cc1 (centres undefined),25.1 µM (active)
19,CN1CCN(C(=O)C(C)(C)Oc2nn(Cc3cccc(Cl)c3)c3ccccc23)CC1,15.8 µM (active)
20,COc1ccc(-c2noc([C@@H]3CCCN3C(=O)CCc3ccccc3)n2)cc1,inactive
21,CCCn1cnc2c1CN(S(=O)(=O)Cc1ccccc1)[C@H](C(=O)OC)C2,inactive
22,COc1ccc(-c2cn3c(n2)CO[C@@H](CNCc2ccc(F)c(F)c2)C3)cc1,inactive
23,O=C1c2cnc(-c3ccc(Cl)cc3)nc2OCCN1Cc1ccccc1,31.6 µM (active)
24,COCCN1CCCCCC(O)c2cc(C(=O)Nc3cccc(OC)c3)ccc21 (centres undefined),inactive
